Test results: PubChem BioAssay AID1233 (SRMLSC, 2008)
Results with a measured potency or affinity are listed apart. The source made the active and inactive calls.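 How the source made its calls: active means a dose-response curve fit returns a half-maximal inhibitory concentration, extrapolated values included; inactive means the fit returns no such concentration.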

target: HMG-CoA reductase [Enterococcus faecalis] (UniProt Q9FD70); experiment: inhibitors of E. faecalis class II HMGR, confirmation, biochemical, Enterococcus faecalis (AID 1233);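 further: 0% = full reaction carrier wells and 100% = background wells lacking mevalonate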; conditions: purified E. faecalis HMGR, NADPH absorbance 340 nm kinetics; series mostly up to 100 µM; inhibition: at the top concentration

inhibition, inactive:
CCOc1cc(N2CCOCC2)c(OCC)cc1NC(=O)CC12CC3CC(CC(C3)C1)C2 -4%
Cc1ccc(-c2cc(C(=O)O)n(-c3ccc(S(N)(=O)=O)cc3)n2)cc1 -2.07%
Cn1c(CN2CCCC2)c(C#N)c2ccccc21 -8.53%
CCOc1ccc(/C(O)=C2/C(=O)C(=O)N(CC3CCCO3)C2c2ccco2)cc1 (stereo not given) -5.36%
O=C(CSc1nnnn1-c1ccccc1)Nc1ccc(N2CCOCC2)c(Cl)c1 -8.15%
O=C1NC(=O)/C(=C/C(=O)N2CCOCC2)S1 -3.27%
Cc1ccc(SC(=O)COc2ccc(C)c(C)c2)cc1 -1.62%
CC(C)NC(=O)c1ccccc1NC(=O)C(C)Oc1ccccc1 (stereo not given) -3.55%
Cc1cc(N2C(=O)C(O)=C(C(=O)c3ccco3)C2c2cccnc2)no1 (stereo not given) -1.8%
O=C(Cc1ccccc1)Nc1ccccc1CO -3.78%
NC(=O)CSc1nnc(-c2ccc([N+](=O)[O-])cc2)o1 -0.33%
Cc1ccc(NC2=C(N3CCOCC3)C(=O)c3ccccc3C2=O)cc1 -1.54%
OCc1ccccc1CNCc1ccccc1 0.24%
COc1ccc(OC)c(NC(=O)NNC(=O)CCCOc2ccc(Cl)cc2C)c1 -2.73%
Brc1ccc(CSc2nnc3ccccn23)cc1 -5.51%
CCCn1c(=S)[nH]c2ccccc2c1=O -12.6%
CC1=C(C)C(=O)C(N2CCOCC2)=CC1=O -4.26%
COc1ccc(-c2[nH]nc3c2C(c2ccsc2)C(C#N)=C(N)O3)cc1 (stereo not given) -0.58%
CCn1c(SCC(=O)N/N=C/c2ccc(C)o2)nnc1-c1ccccc1 -0.02%
O=C(CNC(=O)c1ccc(S(=O)(=O)N2CCCC2)cc1)N/N=C/c1ccc(Cl)cc1 -7.1%
